Test [1] deals with Glutathione peroxidase 1 (Homo sapiens) (UniProt P07203). The test can be described thus: Primary qHTS Assay for Inhibitors of Recombinant Selenoprotein Glutathione Peroxidase 1 (GPX1) (AID 1845191). Further: nearly all actives have a fitted effect of over 65% in size. On activity, negative = inhibition: on the % scale 0 is the no-effect control and ±100 the full control effect. The method in brief: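 GR-coupled readout: NADPH consumption tracked by fluorescence, ex 340/em 450 nm, at t=0 and after 15 min at RT. Final mix 10 nM GPX1, 1 mM GSH, 0.5 mM CHP, 0.5 mM NADPH, 100 nM GR, 0.01% BSA, following 30 min enzyme–compound preincubation.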
Chain of Glutathione peroxidase 1 (Homo sapiens) (P07203 whole entry, looked up): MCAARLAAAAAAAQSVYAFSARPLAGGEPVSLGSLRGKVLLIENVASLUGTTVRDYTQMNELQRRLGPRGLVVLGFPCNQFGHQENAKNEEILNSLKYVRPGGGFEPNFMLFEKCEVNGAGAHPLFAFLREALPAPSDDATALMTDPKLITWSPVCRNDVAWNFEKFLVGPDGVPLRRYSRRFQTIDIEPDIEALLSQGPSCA
On the technique in general: qHTS replaces the single test concentration by a dilution series.

Test [2] has as its target Phospholipid hydroperoxide glutathione peroxidase GPX4 (Homo sapiens) (UniProt P36969). Kind of test: Primary qHTS Assay for Inhibitors of Recombinant Selenoprotein Glutathione Peroxidase 4 (GPX4) (AID 1845192). Further: nearly all actives have a fitted effect of over 65% in size. The method in brief: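 Steps: GPX4 plus compound, 30 min RT; add GR/GSH/NADPH master mix; start with cumene hydroperoxide; read 340/450 nm fluorescence at 0 and 15 min. Finals were 200 nM GPX4, 1 mM GSH, 0.5 mM CHP, 0.5 mM NADPH, 100 nM GR.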

In test [3] the target is Cytochrome P450 3A4 (Homo sapiens) (UniProt P08684). The test can be described thus: qHTS for inhibitors of CYP3A4 against the NCATS DSHEA and TCM libraries (AID 1919971).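 Further: on the % scale 0 is the no-effect control and ±100 the full control effect; inhibition lowers luminescence from luciferin made by CYP3A4.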 The method in brief:
(§1)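 Isoform-specific enzyme and substrate levels; enzyme-free wells as background. Reaction: 1x NADPH regenerating system, 30-45 min, room temperature, shielded from light; luminescent detection reagent added, 30 min.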

In test [4] the target is Cytochrome P450 2D6 (Homo sapiens) (UniProt P10635). The test can be described thus: qHTS for inhibitors of CYP2D6 against the NCATS DSHEA and TCM libraries (AID 1919972). Further: on the % scale 0 is the no-effect control and ±100 the full control effect. The method in brief: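 qHTS, concentration–response format with most substances from 19.5 nM. CYP2D6 + pro-luciferin substrate, 15 min with compound, then 1x NADPH regen, 30–45 min RT dark. Glo detection 30 min, luminescence. Quinidine control.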
Chain of Cytochrome P450 2D6 (Homo sapiens) (P10635 whole entry, looked up): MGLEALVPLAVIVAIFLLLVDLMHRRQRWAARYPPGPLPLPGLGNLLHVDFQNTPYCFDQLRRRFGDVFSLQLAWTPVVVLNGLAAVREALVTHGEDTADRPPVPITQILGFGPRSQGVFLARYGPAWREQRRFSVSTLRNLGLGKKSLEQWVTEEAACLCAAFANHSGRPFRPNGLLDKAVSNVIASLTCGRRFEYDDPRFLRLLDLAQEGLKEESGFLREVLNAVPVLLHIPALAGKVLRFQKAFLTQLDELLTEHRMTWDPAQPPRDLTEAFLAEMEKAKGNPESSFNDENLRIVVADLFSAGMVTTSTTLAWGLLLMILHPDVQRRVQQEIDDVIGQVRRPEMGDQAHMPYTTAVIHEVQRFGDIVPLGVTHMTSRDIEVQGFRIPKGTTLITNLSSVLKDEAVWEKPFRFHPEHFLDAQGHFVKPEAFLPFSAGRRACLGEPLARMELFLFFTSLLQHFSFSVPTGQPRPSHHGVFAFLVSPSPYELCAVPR

Test [5] deals with Cytochrome P450 2C9 (Homo sapiens) (UniProt P11712). The test can be described thus: qHTS for inhibitors of CYP2C9 against the NCATS DSHEA and TCM libraries (AID 1919973).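 Further: luminogenic pro-luciferin CYP2C9 substrate turned into luciferin with NADPH regeneration; on the % scale 0 is the no-effect control and ±100 the full control effect.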 Put shortly:
as §1

A short description of test [6]: KB-3-1 P-gp reporter qHTS against the NCATS DSHEA and TCM libraries (AID 1919975). Further: 0% is about no effect. The method in brief: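 CellTiter-Glo luminescence viability readout; KB-3-1 parental cells, 500/well, attached ~4 h, then compound for ~72 h, 37C, 5% CO2. Bortezomib intraplate control.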
Test [7] in a line: qHTS Counterscreen for compound interference against the NCATS DSHEA and TCM libraries (AID 1919978).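 Further: compounds preincubated with 1 µM D-luciferin or buffer before detection reagent; % of control where 0% means no effect.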 To be noted: firefly luciferase detection reagent interference, luminescence. Put shortly: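 Luminescence counterscreen for detection-kit interference: compounds at 19.5 nM–39.8 uM final, 15 min RT with 1 uM D-luciferin or buffer only; detection reagent added, 30 min RT, then read.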

A short description of test [8]: Dual reporter qHTS for agonist of Pregnane X Receptor (hPXR) against the NCATS DSHEA and TCM libraries: Fluorescence readout (AID 1920058). Further: 0% is about no effect. Put shortly: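 In this qHTS counter-read, reporter-bearing HepG2 cells in charcoal-stripped serum received substances for approximately 24 h before viability was assessed fluorometrically with CellTiter-Fluor.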
In test [9] the target is Nuclear receptor subfamily 1 group I member 2 (Homo sapiens) (UniProt O75469). Kind of test: Dual reporter qHTS for agonist of Pregnane X Receptor (hPXR) against the NCATS DSHEA and TCM libraries: Luminescence readout (AID 1920059). Further: 0% is about no effect. The method in brief:
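hPXR-Luc HepG2 cells, 2000/well in 5% charcoal-stripped FBS medium, attached 5 h, then exposed 24 h at 37C to compounds. Viability by CellTiter-Fluor, then luciferase luminescence with ONE-Glo.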

For test [10] the target is unchanged. The test can be described thus: Dual reporter qHTS for antagonist of Pregnane X Receptor (hPXR) against the NCATS DSHEA and TCM libraries: Luminescence Readout (AID 1920060).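 Further: HepG2 cells carrying hPXR luciferase reporter stimulated with rifampicin at 2 µM; 0% is about no effect.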 The method in brief: (§2)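 hPXR-Luc HepG2 cells exposed 24 h at 37 C to compounds with 2 uM rifampicin in antagonist mode; luciferase luminescence measured by ONE-Glo, with CellTiter-Fluor viability read beforehand.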

Test [11] can be described thus: Dual reporter qHTS for antagonist of Pregnane X Receptor (hPXR) against the NCATS DSHEA and TCM libraries: Fluorescence Readout (AID 1920061). Further: 0% is about no effect. The method in brief:
as §2

A short description of test [12]: qHTS profiling for inhibitors of Plasmodium falciparum proliferation (AID 504749). Further: nearly all actives have a fitted effect of over 60% in size. Further: potency means the concentration at half of the fitted maximal effect.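 On activity, negative = inhibition: 0% = DMSO vehicle and full inhibition = artemisinin control.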 Conditions: P. falciparum in erythrocytes, SYBR Green DNA, 72 h. The method in brief:
(§3)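 SYBR Green fluorescence (ex 485 nm, em 535 nm) reports parasite DNA after 72 h compound exposure of infected red cells at 0.3% parasitemia, 2.5% hematocrit; signal normalized to 0.29 uM artemisinin and vehicle wells.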

Another test relates to 3D7. Described as above. Conditions: P. falciparum in erythrocytes, SYBR Green DNA, 72 h; series mostly up to 28.7 µM. Put shortly: as §3
The next test relates to 7G8. The test is described as above. To be noted: P. falciparum in erythrocytes, SYBR Green DNA, 72 h; series mostly up to 28.7 µM. Put shortly: as §3
In another test the test system is AA1029. The test is described as above. Conditions: P. falciparum in erythrocytes, SYBR Green DNA, 72 h; series mostly up to 28.7 µM. The method in brief: as §3
The test system of the next test is AS120. The test is described as above. Conditions: P. falciparum in erythrocytes, SYBR Green DNA, 72 h; series mostly up to 28.7 µM. The method in brief: as §3
For the next test, the system named is ATS189. The test is described as above. To be noted: P. falciparum in erythrocytes, SYBR Green DNA, 72 h; series mostly up to 28.7 µM. Put shortly:
as §3

Test [13] is described as follows: qHTS drug screen for cell cycle checkpoint inhibitors in PARPi-resistant BRCA-mutant ovarian cancer cell lines. (AID 1963452; calls by dose curve). To be noted: PEO1/OlaR viability, CellTiter-Glo luminescence, 96 h, stronger effect = lower value. The method in brief: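 PEO1, PEO4 and PEO1/OlaR ovarian cancer cells, 600 per well, exposed 96 h at 37C to a dilution series. Viability read by CellTiter-Glo luminescence, normalized to DMSO and empty wells; activity summarized as Z-AUC.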

Where [14] appears, read: at 28.7 µM (top of the series), parasite line A.
Where [15] appears, read: at 28.7 µM (top of the series), parasite line B.

Results filed as inconclusive are left out. Active and inactive are the calls of the source. Unless noted, the call rests on the fitted dose curve; in most records, active means well fitted curve in the direction sought with a large enough effect; inconclusive means small, poorly fitted or top-dose-only effect, or another doubt; inactive means no such curve, though single readings can be large; an effect the other way counts as inactive or inconclusive.

Chain of Phospholipid hydroperoxide glutathione peroxidase GPX4 (Homo sapiens) (P36969 whole entry, looked up): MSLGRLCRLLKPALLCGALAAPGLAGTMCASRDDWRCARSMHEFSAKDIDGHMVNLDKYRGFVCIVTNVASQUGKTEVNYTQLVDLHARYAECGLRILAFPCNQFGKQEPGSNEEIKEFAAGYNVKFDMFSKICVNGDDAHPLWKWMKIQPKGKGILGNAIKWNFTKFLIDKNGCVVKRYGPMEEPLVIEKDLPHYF
Chain of Nuclear receptor subfamily 1 group I member 2 (Homo sapiens) (O75469 whole entry, looked up): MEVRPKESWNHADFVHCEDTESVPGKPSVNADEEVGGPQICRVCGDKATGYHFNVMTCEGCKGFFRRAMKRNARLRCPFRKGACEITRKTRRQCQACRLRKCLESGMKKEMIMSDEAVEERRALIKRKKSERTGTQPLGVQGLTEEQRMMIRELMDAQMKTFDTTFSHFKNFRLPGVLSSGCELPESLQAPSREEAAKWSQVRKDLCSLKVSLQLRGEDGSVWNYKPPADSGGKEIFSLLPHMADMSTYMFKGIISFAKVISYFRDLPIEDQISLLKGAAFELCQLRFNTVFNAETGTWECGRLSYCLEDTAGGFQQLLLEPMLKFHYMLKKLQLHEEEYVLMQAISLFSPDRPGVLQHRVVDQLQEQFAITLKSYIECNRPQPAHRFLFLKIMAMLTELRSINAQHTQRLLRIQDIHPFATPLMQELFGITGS
Chain of Cytochrome P450 3A4 (Homo sapiens) (P08684 whole entry, looked up, canonical isoform): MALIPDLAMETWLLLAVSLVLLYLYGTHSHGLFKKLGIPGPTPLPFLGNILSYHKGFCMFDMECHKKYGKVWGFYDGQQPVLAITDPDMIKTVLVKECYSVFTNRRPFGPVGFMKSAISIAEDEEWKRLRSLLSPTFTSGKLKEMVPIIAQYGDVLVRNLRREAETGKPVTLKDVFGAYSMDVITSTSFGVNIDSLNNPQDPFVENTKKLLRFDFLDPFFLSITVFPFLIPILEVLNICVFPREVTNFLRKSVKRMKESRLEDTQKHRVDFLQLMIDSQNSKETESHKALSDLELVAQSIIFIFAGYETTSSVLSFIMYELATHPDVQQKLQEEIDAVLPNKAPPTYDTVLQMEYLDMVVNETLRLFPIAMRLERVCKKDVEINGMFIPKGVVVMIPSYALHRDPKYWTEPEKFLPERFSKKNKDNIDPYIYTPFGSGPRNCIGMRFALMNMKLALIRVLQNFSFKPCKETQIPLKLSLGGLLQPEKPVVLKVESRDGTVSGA
Chain of Cytochrome P450 2C9 (Homo sapiens) (P11712 whole entry, looked up): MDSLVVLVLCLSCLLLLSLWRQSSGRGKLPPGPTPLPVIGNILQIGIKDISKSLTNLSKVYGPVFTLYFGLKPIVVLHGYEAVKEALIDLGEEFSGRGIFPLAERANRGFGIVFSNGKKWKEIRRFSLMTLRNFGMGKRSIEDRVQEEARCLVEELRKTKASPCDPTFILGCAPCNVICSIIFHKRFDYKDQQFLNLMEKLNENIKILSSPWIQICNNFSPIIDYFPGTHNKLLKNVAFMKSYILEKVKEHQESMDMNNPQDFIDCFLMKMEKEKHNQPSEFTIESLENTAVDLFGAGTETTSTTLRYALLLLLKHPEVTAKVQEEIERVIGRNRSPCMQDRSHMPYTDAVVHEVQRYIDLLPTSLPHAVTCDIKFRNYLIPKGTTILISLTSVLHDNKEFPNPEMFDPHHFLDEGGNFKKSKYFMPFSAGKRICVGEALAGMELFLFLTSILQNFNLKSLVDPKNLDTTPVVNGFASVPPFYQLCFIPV

As for `Cc1ccc(C(C)C)c(O)c1`, the Potency result (in [1]; in test [2]; in the test on 3D7; with 7G8; with AA1029; in the test on AS120) was “inactive” in each case. Besides, in the test with ATS189, the Potency entry is “inactive”. Also, the call in test [3], in [4], in test [5], in test [6], in test [8] and in test [9] was inactive. In addition, the call in [10] and in test [11] was inactive. For the same compound, the max response in test [7] is 0.241% (inactive). In addition, the activity, negative = inhibition in test [12] (setting [14]) is 4.16% (inactive); in test [12] (setting [15]), -10.5% (inactive).

As for `CC(=O)Oc1cccc(C)c1`, the Potency result (in test [1]; in [2]; with 3D7; with 7G8; in the test with AA1029; with AS120) was “inactive” throughout. The Potency entry in the test with ATS189 is “inactive”. Further, the results for the activity, negative = inhibition in test [12] (setting [14]) and in test [12] (setting [15]) were 4.88% (inactive) and -6.23% (inactive), respectively.

Regarding `Cc1cc(O)cc(C)c1Cl`, the Potency result (in test [1]; in test [2]; in the test with 3D7; in the test on AA1029; in the test on AS120) was “inactive” throughout. The activity, negative = inhibition in [12] (setting [14]) was -2.51% (inactive); in test [12] (setting [15]) it was -4.56% (inactive). For the same compound, the Potency in the test on 7G8 is 10 µM (active).

Regarding `COc1ccc(-c2cc(=O)c3c(O)cc(O[C@@H]4O[C@H](CO[C@@H]5O[C@@H](C)[C@H](O)[C@@H](O)[C@H]5O)[C@@H](O)[C@H](O)[C@H]4O)cc3o2)cc1O`, the Potency entry in test [1] and in test [2] was “inactive” in each case. The Z-AUC in [13] is 1.88 (inactive); in [13] (measured here: PEO1 parental Z-AUC), 1.52; in [13] (measured here: PEO4 Z-AUC), 0.98.

As for `O=C(Cn1ccnc1[N+](=O)[O-])NCc1ccccc1`, the Potency result (in [1]; in [2]; with 3D7; with 7G8; in the test with AA1029; in the test on AS120) was “inactive” throughout. Also, the Potency result with ATS189 was “inactive”. In addition, the values for the activity, negative = inhibition in test [12] (setting [14]) and in test [12] (setting [15]) were 12.6% (inactive) and 10.2% (inactive), respectively.

As for `Nc1ccc(C(=O)Oc2ccccc2)c(O)c1`, the Potency result (in test [1]; in test [2]; in the test on 3D7; in the test on 7G8; with AA1029; in the test with AS120) was “inactive” each time. Besides, the Potency result with ATS189 is “inactive”. Further, the results for the activity, negative = inhibition in test [12] (setting [14]) and in test [12] (setting [15]) were -10.9% (inactive) and 5.45% (inactive), respectively.

Take `CN/C(=C\[N+](=O)[O-])NCCSCc1csc(CN(C)C)n1`: the Potency result (in test [1]; in test [2]; with 3D7; in the test with 7G8; in the test on AA1029; in the test with AS120) was “inactive” each time. Besides, the Potency entry with ATS189 is “inactive”. The activity, negative = inhibition in test [12] (at 12.8 µM (top of the series), parasite line A) is 4.23% (inactive); in [12] (at 12.8 µM (top of the series), parasite line B), 7.76% (inactive).

For the compound `CC1CCN(CCCC(=O)c2ccc(F)cc2)CC1`, the Potency result (in test [1]; in test [2]; in the test with 3D7; with 7G8; with AA1029; with AS120) was “inactive” in each case. The Potency result in the test on ATS189 was “inactive”. For the same compound, the activity, negative = inhibition in test [12] (setting [14]) is 12.5% (inactive); in test [12] (setting [15]) it was 9.34% (inactive).

Turning to `CC(=O)Nc1ccccc1`, the Potency entry (in [1]; in [2]; in the test on 3D7; in the test with 7G8; in the test with AA1029; in the test on AS120) was “inactive” in each case. Also, the Potency entry with ATS189 was “inactive”. Further, the activity, negative = inhibition was 1.91% (inactive) in test [12] (setting [14]) and -0.613% (inactive) in [12] (setting [15]).

The record behind these values is PubChem BioAssay (NCATS).
